Bioassay records from PubChem BioAssay.
This is a sample that favours compounds with a hit; in the whole collection about 3.2% have one here.
ERb SRC1 inh: ER-beta (human) coactivator binding inhibition | actives 1.3% (n = 86,000) | AID 633 | inhibition, % at 25.6 µM | TR-FRET ER-beta LBD / SRC1-Cy5 peptide binding; receptor agonist-loaded with 1 µM estradiol;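 active = compounds whose percent inhibition of the receptor-coactivator binding signal exceeds about 50% in the single-dose screen, limit read from the data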;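 also: 0% = receptor plus peptide wells without compound and 100% = peptide-only wells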
ERa SRC1 inh: blocks coactivator binding to human estrogen receptor alpha | P03372 | TR-FRET ER-alpha LBD / SRC-1 peptide, estradiol-bound | inhibition, % at 25.6 µM | actives 1.7% (n = 86,000); in the data active = inhibition above about 50%;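 also: 0% = receptor plus peptide control and 100% = peptide only without receptor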
FAK blocker: FAK (human) kinase inhibition. Q05397. biochemical FAK kinase activity assay. inhibition, %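 (tested at 7 µM)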. actives 0.84% (n = 97,000). AID 727; in the data active = inhibition above about 19%;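 also: 0% = DMSO and 100% = reference compound high control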
ERa coact pot: ER-alpha (human) coactivator binding potentiation; P03372; TR-FRET ERalpha-LBD/SRC-Cy5 coactivator binding, 2 h; 100 = basal binding, no effect; coactivator binding (% of control), % at 25.6 µM; actives 1.3% (n = 86,000); AID 639; in the data active = activity above about 200%;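 also: binding measured in presence of low estradiol as agonist stimulus; 0% = peptide alone without receptor and 100% = receptor with peptide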
* hit, by the source's call; · = not tested or not shown; [ ] = another dose, or the depositor's remark.

SMILES	ERb SRC1 inh	ERa SRC1 inh	FAK blocker	ERa coact pot
O=C(c1ccc(CN2CCc3ccccc3C2)cc1)N1CCN(c2ccc(F)cc2)CC1	·	·	2	·
Oc1ccccc1-c1nc(N2CCCC2)c2ccccc2n1	56*[fluorescence artefact?]	56*[fluorescence artefact?]	-1	217*[fluorescence artefact?]
COc1ccc(C2C(C#N)=C(C)NC3=C2C(=O)c2ccccc23)cc1 (configuration not stated)	3	7	2	126
Cc1cccc(Cn2c(SCC(=O)Nc3ccccc3)nc3c2c(=O)[nH]c(=O)n3C)c1	20	30	13	88
Cc1ccc(CS(=O)(=O)CCC(=O)NCCCN2CCCC2=O)cc1	4	9	0	125
Cc1cc(C)cc(-c2nnc(SCC(=O)c3ccc4c(c3)OCCO4)o2)c1	8	4	0	221*[fluorescence artefact?]
CN(C1CCCCC1)S(=O)(=O)c1ccc(S(=O)(=O)N2CCN(CCC#N)CC2)cc1	54*	-8	0	113
CC(C)OC(=O)CSc1nnc(-c2ccncc2)n1N	7	18	1	111
COc1ccc2ccc3c(c2c1)N=CC1(O3)N(C)c2ccccc2C1(C)C (configuration not stated)	0	-13	17	104
c1ccc(CNc2nc3ccccc3n3cnnc23)cc1	7	4	-5	238*[fluorescence artefact?]
O=C(Cc1cn2ccsc2n1)OCc1ccccc1	0	4	-2	119
COc1ccccc1N1CCN(C(=O)CN(c2ccccc2OC)S(=O)(=O)c2ccccc2)CC1	·	·	-4	·
COc1ccc(N2C(=O)CCC2(C#N)c2ccc(Br)cc2)cc1 (configuration not stated)	1	-2	-1	97
O=C(Nc1ccc(N2CCCC2)cc1)c1ccccc1F	80*[fluorescence artefact?]	96*[fluorescence artefact?]	63*	17
CCOC(=O)Cc1csc(NC(=O)CSc2nnc(Cc3csc(N)n3)n2C)n1	-9	-6	0	104
Cc1[nH]c2ccc(-c3nnc(SCC(=O)c4ccccc4F)o3)cc2c1C	46	70*	-1	62
CCC(=O)Oc1ccc(C(CC)C(CC)c2ccc(OC(=O)CC)cc2)cc1 (configuration not stated)	-2	-2	·	577*
N#Cc1c(N)oc(-c2ccccc2)c1-c1ccccc1	3	-1	·	93
CC(C)n1cc(/C=C(\C#N)S(=O)(=O)c2ccccc2)c2ccccc21	-18	-24	-2	107
Cc1ccc(-c2nnc(N3CCN(C(=O)CN4C(=O)c5ccccc5C4=O)CC3)c3ccccc23)cc1	6	58*	-5	125
Cc1cccc(Sc2nc(-c3ccccc3)ccc2C#N)c1	·	·	4	·
O=c1c2ccccc2nc2n1CC/C2=C/N1CCN(c2cccc(C(F)(F)F)c2)CC1	100*[fluorescence artefact?]	70*[fluorescence artefact?]	0	59
O=C1C(O)CC2c3ccccc3CC3(CCCC3)N12 (configuration not stated)	-7	-8	1	235*
CCOC(=O)Cc1csc(NC(=O)CCCCCN2C(=O)c3cccc4cccc(c34)C2=O)n1	58*[fluorescence artefact?]	69*[fluorescence artefact?]	0	127
CC1(C)C(=O)C2(CCCCC2)C(=O)OC1c1ccc(O)cc1 (configuration not stated)	-6	-7	1	218*
SMILES	ERb SRC1 inh	ERa SRC1 inh	FAK blocker	ERa coact pot
O=C(CSc1nnc(-c2ccco2)c(-c2ccco2)n1)Nc1ccccc1	86*[fluorescence artefact?]	84*[fluorescence artefact?]	16	22
CC1CCN(c2nc(-c3ccccc3O)nc3ccccc23)CC1	46	39	-2	471*[fluorescence artefact?]
CCOc1ccc2nc(SCC(=O)NC(=O)NCc3ccco3)sc2c1	3	12	3	97
CCn1c(SCC(=O)O)nc2sc3c(c2c1=O)CCC3	91*[fluorescence artefact?]	91*[fluorescence artefact?]	-1	6
Cc1cc(C)cc(NC(=O)C2CCCN(c3nc(C)cc(C)n3)C2)c1 (configuration not stated)	75*[fluorescence artefact?]	4	·	90
COc1cc(Cl)cc2c1Sc1ccccc1/C2=C/CCN(C)C	5	12	1	77
CCOc1ccccc1C1C(C(=O)Nc2ccccc2OC)=C(C)Nc2nnnn21 (configuration not stated)	-8	0	·	91
O=C(NCc1cccs1)C1CCCN(S(=O)(=O)c2cnc[nH]2)C1 (configuration not stated)	-8	-8	-6	111
COc1cc(OC)cc(C(=O)Nn2c(C)nc3ccccc3c2=O)c1	0	-8	1	108
c1ccc(-c2noc(-c3ccc4c(c3)OCO4)n2)nc1	57*	62*[fluorescence artefact?]	·	45
Cc1ccc(S(=O)(=O)N2CCC(C(=O)N[C@H](C(=O)NC3CCS(=O)(=O)C3)C(C)C)CC2)cc1 (some centres not stated)	·	·	-6	·
O=C(Nc1nnc(C2CCCO2)s1)c1ccc(Br)cc1 (configuration not stated)	54*	21	2	44
COc1cc2c3c(c1)/C(=C1/SC(NC(C)=O)=NC1=O)C(=O)N3C(C)(C)C=C2C	54*	77*[fluorescence artefact?]	1	49
COc1cccc(CN(C)CC(=O)NC(=O)NCc2ccco2)c1	39	58*[fluorescence artefact?]	7	103
Cc1cc(S(=O)(=O)N(Cc2ccc(F)cc2)CC2CCCO2)ccc1-n1cnnn1 (configuration not stated)	63*	-1	-1	120
CCCCOC(=O)CSc1nnc(-c2cc(OC)c(OC)c(OC)c2)o1	2	-4	-1	100
CCN1CCc2c(sc3c2c(NCc2ccco2)nc2nnnn23)C1	62*[fluorescence artefact?]	85*[fluorescence artefact?]	·	20
O=C(Nc1ccc(N2CCCC2)cc1)c1cccc(F)c1	55*[fluorescence artefact?]	33	6	60
O=C(NC1=NCCS1)c1csc2ccccc12	18	0	·	104
COC(=O)c1cc2c(=O)n3cccc(C)c3nc2n(Cc2cccnc2)c1=N	4	3	·	107
CCOC(=O)Cn1c(CN(C)Cc2ccccc2)nc2c1c(=O)n(C)c(=O)n2C	·	·	53*	·
CCCCC1CC(C)(C(=O)CSc2nc3ccccc3s2)OC1=O (configuration not stated)	0	-3	-1	92
COc1ccccc1NC(=O)C1CC(=O)OC1c1ccccc1 (configuration not stated)	7	3	5	119
CCOC(=O)C1=C(C)N=C2SC(C)C(=O)N2C1/C=C/c1ccccc1OC (configuration not stated)	·	·	-2	·
CC1(C)Cc2ccccc2-c2nnnn21	97*[fluorescence artefact?]	6	-1	101
SMILES	ERb SRC1 inh	ERa SRC1 inh	FAK blocker	ERa coact pot
Fc1ccccc1-c1nc(N2CCCCC2)c2ccccc2n1	-8	-6	·	78
CCOCCCNC(=S)N1C2CCC1CC(NC(=O)NC1CCCCC1)C2 (configuration not stated)	·	·	-4	·
CCOC(=O)N1CCN(S(=O)(=O)c2cccc3nonc23)CC1	3	-1	·	119
CCn1c(SCC(=O)Nc2cc(C)on2)nc2sc3c(c2c1=O)CCCC3	20	24	-2	96
CCN1CCN(c2nc(-c3ccncc3)nc3ccccc23)CC1	-6	0	-3	96
Cc1ccc(OCc2cc(C(=O)Nc3ccccc3)oc2C)cc1	-17	1	2	89
CCOC(=O)CC(=O)CSc1nc(N)c(C#N)c(-c2ccc(Cl)cc2)c1C#N	19	15	-13	220*[fluorescence artefact?]
